Compound activity (PubChem BioAssay)
Shown are actives, neighbours in structure and some others; about 2.2% of the full set was active somewhere.
iPSC survival up: hiPSC single-cell survival enhancement; ATPlite luminescence; 100% = ROCK inhibitor wells, 0% = DMSO; survival enhancement, % at 20 µM; hit rate 0.044% among 360,000; in the data active means survival enhancement above about 18%;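 further: cells exposed to compounds for 16 hours before the ATP read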
ABCB6 inh MLPCN: blocks the human ABCB6 transporter; K562-ABCB6 porphyrin accumulation, flow cytometry, 1 h; stronger effect = lower value; fluorescence ratio to DMSO, % at 10 µM; AID 602162; hit rate 0.19% among 360,000;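 active means fluorescence ratio to DMSO below 75%, the collection mean minus 3 SD; inconclusive means too few cells collected in the well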;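 further: signal is porphyrin accumulated inside mitochondria; lower ratio means ABCB6 inhibition with less porphyrin fluorescence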
Target sequence (Q9NP58 whole entry, looked up): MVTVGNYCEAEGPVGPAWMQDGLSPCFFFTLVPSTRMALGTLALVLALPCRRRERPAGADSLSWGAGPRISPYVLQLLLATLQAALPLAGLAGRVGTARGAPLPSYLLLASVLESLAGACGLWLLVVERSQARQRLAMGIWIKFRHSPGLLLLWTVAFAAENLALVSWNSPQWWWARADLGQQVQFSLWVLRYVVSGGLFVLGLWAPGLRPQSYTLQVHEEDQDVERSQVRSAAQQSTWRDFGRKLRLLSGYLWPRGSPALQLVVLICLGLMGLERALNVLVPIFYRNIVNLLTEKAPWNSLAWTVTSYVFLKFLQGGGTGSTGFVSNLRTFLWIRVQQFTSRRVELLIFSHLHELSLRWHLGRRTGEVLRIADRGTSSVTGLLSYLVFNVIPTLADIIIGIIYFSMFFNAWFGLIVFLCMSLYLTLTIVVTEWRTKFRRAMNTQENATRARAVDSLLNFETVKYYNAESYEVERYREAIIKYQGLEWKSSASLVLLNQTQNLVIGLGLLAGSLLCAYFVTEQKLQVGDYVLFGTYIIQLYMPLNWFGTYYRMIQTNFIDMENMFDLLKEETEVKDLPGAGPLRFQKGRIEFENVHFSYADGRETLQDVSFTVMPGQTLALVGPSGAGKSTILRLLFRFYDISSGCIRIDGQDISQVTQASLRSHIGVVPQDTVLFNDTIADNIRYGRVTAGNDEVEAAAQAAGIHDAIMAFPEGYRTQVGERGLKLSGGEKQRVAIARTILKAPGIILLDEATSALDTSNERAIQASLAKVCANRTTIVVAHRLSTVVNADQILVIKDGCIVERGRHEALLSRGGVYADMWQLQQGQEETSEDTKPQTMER
Myeloid diff MLP: compounds promoting myeloid differentiation; ER-HoxA9 myeloid progenitors, lysozyme-GFP differentiation, flow cytometry; calls only at 10 µM; hit rate 1% among 360,000; AID 624256;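 active means normalized GFP-positive differentiation at or above the plate's own cutoff, the solvent-only control mean plus 3 SD; inconclusive means no clear call, values can overlap the other calls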;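 further: cells exposed to compound for four days before flow analysis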
MIN6 prolif: MIN6 beta-cell proliferation induction | MIN6 cells proliferation, ATPlite luminescence, 48 h; cells starved in 0.2% serum; 100% = growth in 10% serum | proliferation, % at 10 µM | hit rate 0.29% among 330,000;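 active means compounds whose signal lies at least 3.5 SD above the mean of all wells on their plate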
Cardio protect: myocardial damage modulation in H9c2 cells. H9c2 cardiomyocytes, H2O2 injury protection, ATPLite, 2 h. protection from H2O2 cell death, % at 20 µM. hit rate 0.63% among 360,000;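 active means compounds giving at least 50% protection of heart cells from peroxide-induced death in the single-dose screen, raw or plate-pattern-corrected value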
Of the large screens only hits and unclear results are named; the others gave an inactive call; ! = not active in a repeat.

CC(=O)NCC(=O)OCC(=O)c1ccc(C)cc1	none
O=C(O)c1ccccc1C(=O)Nc1cc(C(F)(F)F)ccc1N1CCCC1	none
CNC[C@H]1Oc2c(NS(=O)(=O)c3cccs3)cccc2C(=O)N([C@H](C)CO)C[C@@H]1C	none
O=C(NCc1ccc2c(c1)OCO2)C1CCCN(S(=O)(=O)c2cccc3cccnc23)C1 (centres undefined)	Myeloid diff MLP active
C=CCn1c(COc2ccc(F)cc2)nnc1SCC(=O)NC1CCS(=O)(=O)C1 (centres undefined)	ABCB6 inh MLPCN 71
CCN1CCN(Cc2ccc(NC(=O)c3ccc(C)c(NC(=O)N4CCNC4=O)c3)cc2C(F)(F)F)CC1	Myeloid diff MLP active!
O=C(CNC(=O)c1ccccc1)N/N=C/c1ccc([N+](=O)[O-])s1	none
O=C(NNC(=O)c1ccc(NC(=O)c2ccccc2)cc1)Nc1ccccc1	Myeloid diff MLP active
CC1=C/C(=N\OC(=O)/C=C/c2ccccc2)C(C)=CC1=O	Myeloid diff MLP active
COc1ccc(N2CCN(C(=O)C(=O)c3cn(CC(=O)N4CCCCCC4)c4ccccc34)CC2)cc1	Myeloid diff MLP active
C/C(=N\Nc1ccc2nncn2n1)c1ccccn1	Myeloid diff MLP inconclusive, Cardio protect 58
COc1ccc2[nH]c(C(=O)N/N=C/c3ccccc3OC)cc2c1	none
Cc1cc(/C=C2/SC(=S)N(c3cccc(C(F)(F)F)c3)C2=O)c(C)n1-c1cccnc1	Myeloid diff MLP active
Cc1cccc(NC(=O)COc2cccc3c2CCN(C)C3=O)c1	none
Cn1c(=O)c2c(nc(NCc3ccc4c(c3)OCO4)n2C)n(C)c1=O	Cardio protect 52.6
CN(C)c1ccc(C=Nc2ccc(N(C)C)cc2)cc1	none
Cn1c(Cc2cccs2)nnc1SCC(=O)N1CCCc2ccccc21	none
N/C(=N\OC(=O)c1cccc2ccccc12)c1ccc(Br)cc1	none
Cc1c(NC(=O)c2c(N)n(-c3ccccc3)c3nc4ccccc4nc23)c(=O)n(-c2ccccc2)n1C	none (no result: iPSC survival up, ABCB6 inh MLPCN, Myeloid diff MLP, Cardio protect)
COc1cc(/C=C/c2ccc3cccc(O)c3n2)cc(Br)c1OC	Myeloid diff MLP inconclusive, Cardio protect 80
COc1cccc(NC(=O)c2oc3ccc(S(=O)(=O)N4CCOCC4)cc3c2C)c1	Cardio protect 85
CCc1nc2oc3ccccc3c(=O)c2c(=O)n1Cc1ccccc1	none
Cc1ccc(C)c(S(=O)(=O)NCc2ccc(C(=O)N3CCC(Cc4ccccc4)CC3)cc2)c1	Myeloid diff MLP active
O=c1c2cccc3c2c(nn1CN1CCOCC1)-c1ccccc1-3	Cardio protect 75
COc1cc(-c2nnc3sc(-c4ccco4)nn23)cc(OC)c1OC	none
CC(=O)c1ccc(N2CCN(S(=O)(=O)c3ccc4c(c3)NC(=O)CC(=O)N4)CC2)cc1	Myeloid diff MLP active
CCOC(=O)c1ccccc1OCc1cc(/C=N/NC(=O)c2cccnc2)ccc1OC	Cardio protect 55
Cc1c(C(=O)NCc2cccnc2)sc2ncn(CC(=O)N3CCCCC3C)c(=O)c12 (centres undefined)	none (no result: MIN6 prolif)
COC(=O)C1C2CC3c4[nH]c5cc(OC)ccc5c4CCN3CC2CC(OC2CCCCO2)C1OC (centres undefined)	Myeloid diff MLP active (no result: MIN6 prolif)
CC1CC1C(=O)Nc1nc(-c2ccccn2)cs1 (centres undefined)	none
Cc1c(C)c2ccc(O[C@@H]3O[C@H](CO)[C@H](O)[C@H](O)[C@H]3O)cc2oc1=O	Myeloid diff MLP active
Cc1ccc(NC(=O)CSc2nnnn2-c2ccc3c(c2)OCO3)cc1C	Myeloid diff MLP active
CCNC(=O)c1ccc(CSc2nc3ccccc3s2)cc1	none
Cc1cc([N+](=O)[O-])ccc1NC(=O)c1sc2ncn(CC(=O)N3CCOCC3)c(=O)c2c1C	none
CCC(=Nc1ccccc1OC)C1=C(O)CC(c2ccccc2)CC1=O (centres undefined)	none
COc1ccc(S(=O)(=O)NC(=O)C2(C)CCN2C(=O)Cc2ccc(-c3ccccc3)cc2)cc1 (centres undefined)	Myeloid diff MLP inconclusive (no result: MIN6 prolif)
O=C1/C(=C/c2ccc([N+](=O)[O-])cc2)C=C(c2ccccc2)N1c1ccccc1	none
C=CCNc1nc(-c2ccccn2)nnc1-c1ccccc1	Cardio protect 73
COc1cc(/C=C/c2nnc3c4ccccc4ncn23)cc(OC)c1OC	Cardio protect 68
COc1ccccc1NC(=O)Cn1nnc(-c2ccccc2NC(=O)c2ccco2)n1	none
O=C(CNC(=O)c1cccc(F)c1)N/N=C/c1cc(Br)ccc1OC(=O)/C=C/c1ccco1	Cardio protect 57 (no result: MIN6 prolif)
CC1Cc2ccccc2N1C(=S)NC(=O)c1cccc(Br)c1 (centres undefined)	Cardio protect 69
COc1ccc(C(=O)c2sc3nc(-c4ccccc4)ccc3c2N)cc1OC	Myeloid diff MLP active
CCCCCC/C=N/Nc1nnc(Cc2ccc(OC)c(OC)c2)c(=O)[nH]1	Myeloid diff MLP active
CN(C)c1ccc(C(C(=O)NCC2CCCO2)N(Cc2ccco2)C(=O)c2snc(C(N)=O)c2N)cc1 (centres undefined)	Cardio protect 52.0
Oc1ccccc1/C=N/Nc1cccc2cccnc12	Myeloid diff MLP active
CC(=O)c1ccccc1OCCCN1CCCCC1	Cardio protect 52.6
Cc1cc(N=Cc2cc(Br)ccc2O)no1	Cardio protect 57
Cc1ccc(NC(=S)NNC(=O)Cn2nc([N+](=O)[O-])cc2C)cc1	none
Cc1ccc(-n2c(SCC(=O)Nc3ccc(C(=O)O)cc3)nnc2-c2ccncc2)cc1	none
O=C1N[C@H](Cc2ccccc2)COC(=O)[C@@H](Cc2ccc(F)cc2)CC/C=C/C[C@H]1CC(=O)N(CCO)Cc1ccccc1	none
O=c1nc(Nc2ccc(OCc3ccccc3)cc2)sc2ncccc12	Myeloid diff MLP active
CCOC(=O)c1cc2c(=O)n3cccc(C)c3nc2n(CCCOC)c1=NC(=O)c1cccnc1	Cardio protect 101
O=c1c2ccccc2nc(COc2ccccc2)n1/N=C/c1cn[nH]c1-c1ccccc1	Myeloid diff MLP active
COCCN(C(=O)CSc1nc2ccc(C)cc2[nH]1)c1c(N)n(Cc2ccccc2)c(=O)[nH]c1=O	Myeloid diff MLP active
CCC1(c2ccccc2)C(=O)N(C(=O)OC(C)(C)C)N1C(=O)OC(C)(C)C (centres undefined)	none
O=C(Nc1cccnc1Cl)c1cccnc1Cl	iPSC survival up 23.4
Brc1ccc(C=Nc2ccc(Nc3ccccc3)cc2)s1	Myeloid diff MLP active (no result: MIN6 prolif)
COc1ccc(/C=C/c2ccc3c(Br)ccc(O)c3n2)cc1	Cardio protect 62
CC1Cc2ccccc2N1C(=S)Nc1ccc(S(N)(=O)=O)cc1 (centres undefined)	Myeloid diff MLP active
